Test results published in PubChem BioAssay AID602340 (Broad Institute, 2012).
Among all 330,000 compounds or so, about 2,600 (0.79%) were called active. This excerpt belongs to a sample that is enriched for actives. Values without a mark were called inactive.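 Rule for the calls: active = mean ATP rescue above about 67%, or every replicate alone reaching that limit (limit read from the data, passing the limit was not always enough); inconclusive = no clear call, values can overlap the other calls; inactive = mean under the limit and some replicate under it.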

Assay: protection of differentiated C2C12 cells from simvastatin – single point, plate reader, primary screen (AID 602340);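 note: myotubes were challenged with 10 µM simvastatin during compound exposure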
Conditions: C2C12 myotubes + simvastatin, ATP luminescence, 48 h; at 7.49 µM; active compounds read high; scaled: DMSO 0, geranylgeraniol control 100
Compound Cc1ccc(S(=O)(=O)Nc2ccc3c(c2)CC(=O)N([C@@H](C)CO)C[C@H](C)[C@H](CN(C)Cc2ccccc2)O3)cc1 has a rescue of ATP level of 21.7%. Work on CN(CC(=O)NC1CCCCC1)S(=O)(=O)c1cccc2cccnc12 yielded a rescue of ATP level of -5.41%. With CNC(=O)C[C@H]1CC[C@H]2[C@H](COc3ccc(NC(=O)c4cc(C)on4)cc3C(=O)N2C)O1 the rescue of ATP level was 7.63%. With O=C(C[C@@H]1C[C@H]2c3cc(NC(=O)Nc4ccccc4)ccc3O[C@H]2[C@@H](CO)O1)NCc1cccnc1 the rescue of ATP level was 4.89%. With CCc1nc2ccccc2n(CCOCCOCCn2c(=O)c(CC)nc3ccccc32)c1=O the rescue of ATP level was 114% (active). C[C@H]1CN([C@@H](C)CO)S(=O)(=O)c2ccc(C#CC3CCCC3)cc2O[C@@H]1CN(C)C(=O)c1cccc(F)c1 gave a rescue of ATP level of -41%. With O=C(C[C@H]1C[C@@H]2c3cc(NC(=O)CC4CC4)ccc3O[C@@H]2[C@H](CO)O1)NCc1cccnc1 the rescue of ATP level was -11%. For CCOc1ccc(NC(=O)CN(C)C(=O)Cc2sc(C)nc2-c2ccc(F)cc2)cc1OCC, the rescue of ATP level was 8.47%. For O=C(C[C@H]1C=C[C@H](NC(=O)CN2CCOCC2)[C@@H](CO)O1)NCc1cccc(F)c1, the rescue of ATP level was -2.71%. Compound CCN1CCN(CCCCOc2ccccc2F)CC1 has a rescue of ATP level of 12.7%. Compound COc1ccc(NC(=O)N(C)C[C@@H]2Oc3c(NC(=O)Nc4cccc5ccccc45)cccc3C(=O)N([C@@H](C)CO)C[C@H]2C)cc1 has a rescue of ATP level of 15.2%. In the case of CCCN1[C@H](C(=O)N[C@H](C)c2ccccc2)[C@@H](CO)[C@@H]2Cn3c(ccc(-c4cccc(F)c4)c3=O)[C@@H]21, the rescue of ATP level is reported as 25.4%. CCOC(=O)c1c(NC(=O)CSc2cn(CC)c3ccccc23)sc2c1CCC2 gave a rescue of ATP level of 15.7%. With Cc1nn(C)c(Oc2ccccc2)c1CCNS(=O)(=O)c1ccc(F)cc1 the rescue of ATP level was 8.55%. For C[C@@H]1CN([C@@H](C)CO)C(=O)c2cc(C#CC3CC3)cnc2O[C@@H]1CN(C)C(=O)Cc1ccccn1, the rescue of ATP level was 13.5%. Compound CCC(=O)N(C)C[C@@H]1Oc2cc(C#Cc3cccnc3)ccc2S(=O)(=O)N([C@H](C)CO)C[C@@H]1C has a rescue of ATP level of 29.4%. In the case of O=C(c1ccco1)N(Cc1nc2ccccc2c(=O)[nH]1)C1CCCC1, the rescue of ATP level is reported as 69.1% (active). C[C@H](CO)N1C[C@H](C)[C@H](CN(C)C(=O)c2ccccn2)Oc2ncc(-c3ccccc3F)cc2C1=O showed a rescue of ATP level of 16.4%. With C[C@H](CO)N1C[C@H](C)[C@H](CN(C)Cc2ccc(C(F)(F)F)cc2)Oc2ccc(NC(=O)CCCCCC(=O)Nc3ccccc3N)cc2CC1=O the rescue of ATP level was 183% (active). With Cc1ccc2nc(SCC(=O)NC3CCCC3)[nH]c2c1 the rescue of ATP level was -36.1%. For CCCCOC(=O)Nc1sc2nc(C)cc(C)c2c1-n1cccc1, the rescue of ATP level was 66.9% (active). With CC1(C)Cc2cccc(OCC(N)=O)c2O1 the rescue of ATP level was 113% (active). In the case of COc1ccccc1CNC(=O)COC(=O)c1sc(C)nc1C, the rescue of ATP level is reported as -4.29%. In the case of COc1ccccc1NC(=O)N1C[C@H]2[C@@H](c3ccccc31)[C@H](CO)N2Cc1ccc2c(c1)OCO2, the rescue of ATP level is reported as 46.6%. Compound CO[C@H]1CN(C)C(=O)c2cc(NC(=O)C3CC3)ccc2OC[C@H](C)N(Cc2ccccc2)C[C@H]1C has a rescue of ATP level of 14.1%. With CN(C)Cc1cn(CC[C@H]2CC[C@H](NS(=O)(=O)c3ccccc3)[C@@H](CO)O2)nn1 the rescue of ATP level was -2.83%.
